Results published in PubChem BioAssay (NCATS).
Results filed as inconclusive are left out. Where a call stands in place of a potency, no number is given. Calls of active or inactive are those of the source. The call rests on the fitted dose curve.

Experiment: Primary qHTS for inhibitors of MERS-S pseudo-typed particle cell entry (AID 1479149); further: nearly all actives have a fitted effect of over 60% in size; further: potency means the concentration at half of the fitted maximal effect
Conditions: MERS-S pseudotyped particle entry, luciferase; series mostly up to 57.1 µM

Compound	Potency
CNC(=O)Oc1cccc2ccccc12	inactive
Cc1ccc([N+](=O)[O-])[c]2c1[O][Hg]2	2.82 µM (active)
C[C@@H]1CN(C2CCC(C#N)(c3ccc(F)cc3)CC2)CC[C@]1(C(=O)O)c1ccccc1 (stereo not given in full)	inactive
Oc1ccc([C@H]2CNCc3c2ccc(O)c3O)cc1O	inactive
CC(Cc1ccccc1)NCCCCl (stereo not given)	inactive
O=C(N[C@H]1N=C(c2ccccc2F)c2cccc3c2N(CC3)C1=O)c1cc2ccccc2[nH]1	inactive
CCCCCCCCCCCC[N+](C)(C)CCOc1ccccc1	22.4 µM (active)
CC[C@]1(O)CC[C@H]2[C@@H]3CCC4=CCCC[C@@H]4[C@H]3CC[C@@]21C	inactive
CC(C)C(Br)C(=O)NC(N)=O (stereo not given)	inactive
C#C[C@]1(O)C=C[C@H]2[C@@H]3CCC4=CC(=O)CC[C@@H]4[C@H]3CC[C@@]21CC	inactive
CCC(=O)O[C@H]1CC[C@H]2[C@@H]3CCC4=CC(=O)CC[C@]4(C)[C@H]3CC[C@]12C	inactive
Cc1nnc2n1-c1sc(CCc3ccc(CC(C)C)cc3)cc1C(c1ccccc1Cl)=NC2C (stereo not given)	20 µM (active)
C[C@H](N)[C@H](O)c1ccc(O)c(O)c1	inactive

Experiment: Primary qHTS for Vero E6 cytotoxicity: counterscreen for inhibitors of SARS-S pseudo-typed particle cell entry (AID 1479150)
Conditions: cell viability; series mostly up to 57.1 µM

Compound	Potency
CNC(=O)Oc1cccc2ccccc12	inactive
CC#C[C@]1(O)CC[C@H]2[C@@H]3C[C@H](C)C4=CC(=O)CC[C@]4(C)[C@H]3CC[C@@]21C	inactive
CCOC(=O)c1ncn2c1CN(C)C(=O)c1c(I)cccc1-2	inactive
C[C@@H]1CN(C2CCC(C#N)(c3ccc(F)cc3)CC2)CC[C@]1(C(=O)O)c1ccccc1 (stereo not given in full)	inactive
Clc1ccc(CO/N=C(\Cn2ccnc2)c2ccc(Cl)cc2Cl)c(Cl)c1	inactive
O=C(CCCN1CCC(n2c(=O)[nH]c3ccccc32)CC1)c1ccc(F)cc1	inactive
Oc1ccc([C@H]2CNCc3c2ccc(O)c3O)cc1O	inactive
O=C(NC(=O)c1c(F)cccc1F)Nc1cc(Cl)c(OC(F)(F)C(F)C(F)(F)F)cc1Cl (stereo not given)	inactive
CC(Cc1ccccc1)NCCCCl (stereo not given)	inactive
C=CC[C@]1(O)CC[C@H]2[C@@H]3CCC4=CC(=O)CCC4=C3C=C[C@@]21C	inactive
O=C(N[C@H]1N=C(c2ccccc2F)c2cccc3c2N(CC3)C1=O)c1cc2ccccc2[nH]1	inactive
O=C1CN2CCOC2(c2ccccc2Cl)c2cc(Cl)ccc2N1 (stereo not given)	inactive
CC[C@]1(O)CC[C@H]2[C@@H]3CCC4=CCCC[C@@H]4[C@H]3CC[C@@]21C	inactive
CC(C)C(Br)C(=O)NC(N)=O (stereo not given)	inactive
C[C@]12Cc3nonc3C[C@@H]1CC[C@@H]1[C@@H]2CC[C@@]2(C)[C@H]1CC[C@]2(C)O	inactive
CCOC(=O)c1cncn1C(C)c1ccccc1 (stereo not given)	inactive
Clc1ccc(C(OCCN2CCCCC2)c2ccccc2)cc1 (stereo not given)	inactive
c1ccc2c(c1)Sc1ccccc1N2CC1CN2CCC1CC2 (stereo not given)	inactive
CCC(=O)C(CCN(C)C)(c1ccccc1)c1ccccc1	inactive
C=CCOC(Cn1ccnc1)c1ccc(Cl)cc1Cl (stereo not given)	inactive
C#C[C@]1(O)C=C[C@H]2[C@@H]3CCC4=CC(=O)CC[C@@H]4[C@H]3CC[C@@]21CC	inactive
CCC(=O)O[C@H]1CC[C@H]2[C@@H]3CCC4=CC(=O)CC[C@]4(C)[C@H]3CC[C@]12C	inactive
Cc1nnc2n1-c1sc(CCc3ccc(CC(C)C)cc3)cc1C(c1ccccc1Cl)=NC2C (stereo not given)	inactive
CC[C@H]1C[C@H]2[C@@H]3CCC4=CC(=O)CC[C@@H]4[C@H]3CC[C@]2(C)[C@H]1O	inactive
CN1C2CCC(C)(C)C1CC(OC(=O)C(O)(c1cccs1)c1cccs1)C2 (stereo not given)	inactive
CC(C(O)c1ccccc1)N(C)C/C=C/c1ccccc1 (stereo not given)	inactive
C[C@H](N)[C@H](O)c1ccc(O)c(O)c1	inactive
